From the supplement of paper PMC7724964 come the findings set out here.

T1: RARA 175-421 Hormone_recep (domain begin residue: 175, domain end residue: 421), P10276
T1 chain: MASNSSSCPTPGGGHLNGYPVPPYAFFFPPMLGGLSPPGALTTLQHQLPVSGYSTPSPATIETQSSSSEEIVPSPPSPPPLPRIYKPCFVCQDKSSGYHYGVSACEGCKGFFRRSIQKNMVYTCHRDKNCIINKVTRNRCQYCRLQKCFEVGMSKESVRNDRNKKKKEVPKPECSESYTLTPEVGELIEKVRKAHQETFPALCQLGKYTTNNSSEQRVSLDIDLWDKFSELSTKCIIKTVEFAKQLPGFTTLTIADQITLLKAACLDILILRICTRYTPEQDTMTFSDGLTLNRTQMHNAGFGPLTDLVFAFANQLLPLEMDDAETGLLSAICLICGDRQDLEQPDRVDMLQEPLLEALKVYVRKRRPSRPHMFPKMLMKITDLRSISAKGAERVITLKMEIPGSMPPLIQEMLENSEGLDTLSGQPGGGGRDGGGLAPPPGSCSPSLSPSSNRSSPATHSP

T2: RXRB 298-533 Hormone_recep (domain begin residue: 298, domain end residue: 533), P28702
T2 chain: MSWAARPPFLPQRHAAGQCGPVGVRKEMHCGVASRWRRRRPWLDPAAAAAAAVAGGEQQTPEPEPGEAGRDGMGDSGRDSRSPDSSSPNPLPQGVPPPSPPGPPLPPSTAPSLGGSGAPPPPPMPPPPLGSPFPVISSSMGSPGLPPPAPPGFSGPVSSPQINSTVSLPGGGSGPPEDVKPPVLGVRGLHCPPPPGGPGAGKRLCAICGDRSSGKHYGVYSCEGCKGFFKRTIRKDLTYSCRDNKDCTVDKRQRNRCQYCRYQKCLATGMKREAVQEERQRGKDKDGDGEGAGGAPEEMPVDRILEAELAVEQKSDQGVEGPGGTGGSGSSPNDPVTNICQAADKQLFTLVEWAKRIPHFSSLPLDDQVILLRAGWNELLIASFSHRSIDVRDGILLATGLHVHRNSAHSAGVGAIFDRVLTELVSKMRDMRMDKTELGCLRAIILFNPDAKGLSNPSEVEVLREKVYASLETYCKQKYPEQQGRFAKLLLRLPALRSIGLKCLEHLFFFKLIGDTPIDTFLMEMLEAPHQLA

T3: S100A11 5-105 S_100+EF-hand_1 (domain begin residue: 5, domain end residue: 105), P31949
T3 chain: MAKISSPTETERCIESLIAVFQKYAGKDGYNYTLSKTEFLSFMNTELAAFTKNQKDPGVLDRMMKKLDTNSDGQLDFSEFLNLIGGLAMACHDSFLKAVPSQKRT

T4: RBM17 298-401 RRM_1 (domain begin residue: 298, domain end residue: 401), Q96I25
T4 chain: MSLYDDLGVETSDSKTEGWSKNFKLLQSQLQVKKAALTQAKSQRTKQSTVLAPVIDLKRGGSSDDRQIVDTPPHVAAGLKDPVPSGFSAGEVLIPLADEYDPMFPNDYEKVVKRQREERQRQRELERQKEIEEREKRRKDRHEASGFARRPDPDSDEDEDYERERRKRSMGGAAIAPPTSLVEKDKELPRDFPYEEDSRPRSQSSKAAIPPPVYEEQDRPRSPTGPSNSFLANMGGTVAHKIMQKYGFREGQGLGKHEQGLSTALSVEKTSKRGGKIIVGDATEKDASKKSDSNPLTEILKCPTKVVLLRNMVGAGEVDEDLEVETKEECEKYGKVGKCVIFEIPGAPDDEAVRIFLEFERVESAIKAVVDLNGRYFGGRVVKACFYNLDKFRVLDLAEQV

T5: RARG 183-417 Hormone_recep (domain begin residue: 183, domain end residue: 417), P13631
T5 chain: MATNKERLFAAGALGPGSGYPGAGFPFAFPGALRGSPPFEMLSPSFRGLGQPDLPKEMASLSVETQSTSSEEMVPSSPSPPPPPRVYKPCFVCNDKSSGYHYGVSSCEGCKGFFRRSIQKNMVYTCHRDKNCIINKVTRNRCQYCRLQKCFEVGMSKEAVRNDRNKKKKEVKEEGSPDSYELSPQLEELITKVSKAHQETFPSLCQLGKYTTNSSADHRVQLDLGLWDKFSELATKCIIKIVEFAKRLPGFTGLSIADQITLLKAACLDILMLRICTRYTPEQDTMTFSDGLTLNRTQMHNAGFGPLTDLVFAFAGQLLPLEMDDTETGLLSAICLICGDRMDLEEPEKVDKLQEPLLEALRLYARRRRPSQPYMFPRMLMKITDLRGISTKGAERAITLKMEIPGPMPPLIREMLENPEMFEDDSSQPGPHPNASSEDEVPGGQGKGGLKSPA

T6: RORB 212-470 Hormone_recep (domain begin residue: 212, domain end residue: 470), Q92753
T6 chain: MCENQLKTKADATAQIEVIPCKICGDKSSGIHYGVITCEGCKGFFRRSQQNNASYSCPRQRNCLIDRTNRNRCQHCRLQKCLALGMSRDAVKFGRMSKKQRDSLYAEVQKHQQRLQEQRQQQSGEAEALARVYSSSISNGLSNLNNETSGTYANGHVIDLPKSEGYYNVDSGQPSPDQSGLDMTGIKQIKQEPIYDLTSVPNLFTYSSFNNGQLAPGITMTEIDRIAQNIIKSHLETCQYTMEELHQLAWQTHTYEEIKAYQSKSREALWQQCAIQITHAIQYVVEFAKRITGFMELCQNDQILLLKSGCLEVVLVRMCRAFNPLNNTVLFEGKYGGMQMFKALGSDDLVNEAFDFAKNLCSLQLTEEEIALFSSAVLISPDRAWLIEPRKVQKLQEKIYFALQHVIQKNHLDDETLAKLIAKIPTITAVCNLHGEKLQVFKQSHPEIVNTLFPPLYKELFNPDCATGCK

Chain of RANBP1 39-170 Ran_BP1 (domain begin residue: 39, domain end residue: 170), P43487 (P43487 whole entry): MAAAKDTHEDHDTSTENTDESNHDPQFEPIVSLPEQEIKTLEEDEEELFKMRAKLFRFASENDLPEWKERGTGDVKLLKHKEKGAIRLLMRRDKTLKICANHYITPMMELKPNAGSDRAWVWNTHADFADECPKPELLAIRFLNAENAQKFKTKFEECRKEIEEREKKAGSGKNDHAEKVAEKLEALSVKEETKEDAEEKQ
Chain of RPA1 2-121 Rep-A_N (domain begin residue: 2, domain end residue: 121), P27694 (P27694 whole entry): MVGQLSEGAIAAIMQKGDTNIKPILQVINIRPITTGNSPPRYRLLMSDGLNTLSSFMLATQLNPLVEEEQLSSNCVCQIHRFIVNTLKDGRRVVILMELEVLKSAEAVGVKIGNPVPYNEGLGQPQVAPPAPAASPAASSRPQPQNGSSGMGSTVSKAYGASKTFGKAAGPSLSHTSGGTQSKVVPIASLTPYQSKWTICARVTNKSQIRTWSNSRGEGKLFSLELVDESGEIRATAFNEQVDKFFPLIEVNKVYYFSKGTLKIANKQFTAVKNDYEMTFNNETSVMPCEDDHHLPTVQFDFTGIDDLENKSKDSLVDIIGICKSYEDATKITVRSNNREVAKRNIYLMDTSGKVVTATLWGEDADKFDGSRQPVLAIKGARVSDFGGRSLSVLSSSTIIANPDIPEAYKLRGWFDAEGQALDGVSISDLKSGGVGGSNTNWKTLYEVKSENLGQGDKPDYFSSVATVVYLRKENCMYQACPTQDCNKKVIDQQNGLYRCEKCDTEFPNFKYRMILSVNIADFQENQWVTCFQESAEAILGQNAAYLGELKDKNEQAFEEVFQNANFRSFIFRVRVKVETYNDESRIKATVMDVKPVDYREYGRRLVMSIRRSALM
Chain of SETD1A 2-220 RRM_1 (domain begin residue: 2, domain end residue: 220), O15047 (O15047 whole entry): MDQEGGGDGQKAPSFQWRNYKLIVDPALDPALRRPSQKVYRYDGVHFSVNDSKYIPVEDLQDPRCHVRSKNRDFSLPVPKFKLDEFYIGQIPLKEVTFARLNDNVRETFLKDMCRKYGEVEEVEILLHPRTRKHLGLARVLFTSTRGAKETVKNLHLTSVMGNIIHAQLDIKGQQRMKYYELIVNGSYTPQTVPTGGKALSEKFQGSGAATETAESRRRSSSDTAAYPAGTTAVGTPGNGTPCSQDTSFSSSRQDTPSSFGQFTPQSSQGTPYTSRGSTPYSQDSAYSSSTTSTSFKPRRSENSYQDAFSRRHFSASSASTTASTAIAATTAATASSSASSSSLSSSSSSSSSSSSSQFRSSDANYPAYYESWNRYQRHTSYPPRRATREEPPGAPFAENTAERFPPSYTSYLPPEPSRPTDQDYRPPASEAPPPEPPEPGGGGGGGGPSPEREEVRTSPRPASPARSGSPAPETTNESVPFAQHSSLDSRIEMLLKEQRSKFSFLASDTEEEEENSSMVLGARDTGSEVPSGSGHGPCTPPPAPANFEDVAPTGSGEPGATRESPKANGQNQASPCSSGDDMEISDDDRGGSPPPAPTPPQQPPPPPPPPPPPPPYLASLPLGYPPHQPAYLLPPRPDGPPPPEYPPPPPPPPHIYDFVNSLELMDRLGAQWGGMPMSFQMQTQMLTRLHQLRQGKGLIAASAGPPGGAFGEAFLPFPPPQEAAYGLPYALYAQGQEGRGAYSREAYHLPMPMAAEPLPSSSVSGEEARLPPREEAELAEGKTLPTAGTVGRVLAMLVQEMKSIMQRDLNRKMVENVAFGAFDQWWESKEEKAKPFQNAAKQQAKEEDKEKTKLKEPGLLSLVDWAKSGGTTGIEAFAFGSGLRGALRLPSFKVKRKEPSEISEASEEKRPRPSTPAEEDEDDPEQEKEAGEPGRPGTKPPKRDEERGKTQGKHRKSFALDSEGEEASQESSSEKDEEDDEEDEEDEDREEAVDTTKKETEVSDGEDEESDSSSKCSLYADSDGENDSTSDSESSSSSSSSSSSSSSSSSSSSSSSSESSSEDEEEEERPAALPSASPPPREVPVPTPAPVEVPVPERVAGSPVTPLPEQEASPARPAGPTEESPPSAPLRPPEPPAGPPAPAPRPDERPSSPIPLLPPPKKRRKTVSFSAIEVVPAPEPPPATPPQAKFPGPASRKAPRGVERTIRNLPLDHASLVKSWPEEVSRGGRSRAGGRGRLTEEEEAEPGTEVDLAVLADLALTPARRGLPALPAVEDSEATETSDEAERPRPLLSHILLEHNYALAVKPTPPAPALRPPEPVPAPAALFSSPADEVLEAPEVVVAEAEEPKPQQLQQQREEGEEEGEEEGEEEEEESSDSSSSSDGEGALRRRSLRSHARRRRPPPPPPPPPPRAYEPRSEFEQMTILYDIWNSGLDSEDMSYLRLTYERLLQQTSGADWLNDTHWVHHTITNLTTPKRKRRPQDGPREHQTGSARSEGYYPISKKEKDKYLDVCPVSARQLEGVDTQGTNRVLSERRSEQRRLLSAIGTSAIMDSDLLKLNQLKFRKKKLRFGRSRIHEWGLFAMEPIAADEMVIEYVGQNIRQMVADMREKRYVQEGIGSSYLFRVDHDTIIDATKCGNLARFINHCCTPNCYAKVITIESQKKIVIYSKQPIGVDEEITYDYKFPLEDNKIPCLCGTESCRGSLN
Chain of RBBP5 2-538 WD40 (domain begin residue: 2, domain end residue: 538), Q15291 (Q15291 whole entry): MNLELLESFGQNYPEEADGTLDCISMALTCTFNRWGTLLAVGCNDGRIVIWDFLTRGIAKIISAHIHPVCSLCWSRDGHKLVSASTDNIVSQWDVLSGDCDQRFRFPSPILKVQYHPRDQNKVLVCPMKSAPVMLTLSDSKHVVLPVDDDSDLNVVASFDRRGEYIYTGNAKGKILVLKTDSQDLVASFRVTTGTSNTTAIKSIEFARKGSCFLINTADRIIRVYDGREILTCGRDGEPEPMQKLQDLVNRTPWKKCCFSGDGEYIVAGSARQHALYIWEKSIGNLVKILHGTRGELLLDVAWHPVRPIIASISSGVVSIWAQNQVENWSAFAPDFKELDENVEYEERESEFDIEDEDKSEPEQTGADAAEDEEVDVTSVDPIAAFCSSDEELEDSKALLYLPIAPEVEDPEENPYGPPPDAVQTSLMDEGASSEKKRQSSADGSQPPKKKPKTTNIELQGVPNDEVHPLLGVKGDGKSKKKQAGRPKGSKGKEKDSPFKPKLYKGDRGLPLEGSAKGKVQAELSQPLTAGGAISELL
Chain of RPA2 202-270 RPA_C (domain begin residue: 202, domain end residue: 270), P15927 (P15927 whole entry): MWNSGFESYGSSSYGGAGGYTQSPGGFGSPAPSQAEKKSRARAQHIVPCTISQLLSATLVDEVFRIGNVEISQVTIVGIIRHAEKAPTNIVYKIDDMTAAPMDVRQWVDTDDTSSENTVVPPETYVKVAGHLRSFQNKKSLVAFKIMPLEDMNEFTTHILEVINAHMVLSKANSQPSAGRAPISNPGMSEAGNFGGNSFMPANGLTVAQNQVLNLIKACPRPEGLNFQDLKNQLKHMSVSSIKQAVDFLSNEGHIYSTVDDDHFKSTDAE

The target in the first assay is T1, RARA 175-421 Hormone_recep (domain …. Kind of assay: phage ELISA signal ratio (GST-PRM binding over GST background); higher = stronger binding of peptide-phage to the PRM. In outline:
(§1)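 Each value is the phage ELISA signal on the glutathione S-transferase (GST)-domain fusion divided by the signal on GST alone. Human peptide recognition domains were expressed in 96-well plates, fused to the C-terminus of GST, and selected against an M13 phage library carrying randomized, cysteine-free, glycine-flanked hexadecapeptides on the gene-8 major coat protein. After five selection rounds, approximately 48 individual clones from rounds 4 and 5 were tested by phage ELISA, and positive clones were sequenced.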
Consider GAWDWQLDQLLMQYLE, for which the “phage ELISA signal ratio” value came out at 4.72.

As for WPEYMSWDDAYWMTML, the “phage ELISA signal ratio” value was 4.17.

As to SQIQRYIDEAMTHQST, the “phage ELISA signal ratio” value amounted to 13.4.

On to RQSQLQMWIWDATQDE, for which the “phage ELISA signal ratio” value was found to be 3.71.

The next assay has as its target RANBP1 39-170 Ran_BP1 (domain begin residue: 39, domain end residue: 170), P43487. Described as above. In outline:
as §1
DMEQWWMELPQVPMYA: the “phage ELISA signal ratio” value was determined as 23.1.

Regarding WEWSPLPPDVETFSQI, the “phage ELISA signal ratio” value is 15.9.

For DHGWWMLNSNFLPVVP, the “phage ELISA signal ratio” value is 9.28.

QEFWERYTIPMWVDSF: the “phage ELISA signal ratio” value was 13.7.

As to QAVVPWQMPLPDWIVS, the “phage ELISA signal ratio” value is 18.4.

Turning to WGQMPLPVDMPETWNF, the “phage ELISA signal ratio” value was 21.

As to TEIALPWPDRAERAYL, the “phage ELISA signal ratio” value is 16.3.

In the case of PPLPPDKNDWHVEYMP, the “phage ELISA signal ratio” value came to 15.6.

Consider PQWWHNMPALPDDIIH, for which the “phage ELISA signal ratio” value turned out to be 14.7.

Regarding IDSYEHHSTGMVPLPD, the “phage ELISA signal ratio” value was 26.3.

For PTEAEWGIWHDLPDYE, the “phage ELISA signal ratio” value came out at 10.1.

With MGYWDYLPPVPGETWG, the “phage ELISA signal ratio” value was found to be 15.4.

As for WMMTLPPDMPGEWQVV, the “phage ELISA signal ratio” value stood at 11.

A further assay deals with T2, RXRB 298-533 Hormone_recep (domain …. The assay is described as above. In short, it runs like this: as §1
As to TPTDTAESIWEMYKKM, the “phage ELISA signal ratio” value was 28.

In the case of IEQAELIWMEYKKQTK, the “phage ELISA signal ratio” value turned out to be 6.73.

Regarding YPEHQWLEQHMFQTVQ, the “phage ELISA signal ratio” value came to 14.3.

On to ESNEMWEWVMNQAHVW, for which the “phage ELISA signal ratio” value was 11.2.

In the case of LDHMNWPEHDWLWATM, the “phage ELISA signal ratio” value was 16.1.

Another assay addresses RPA1 2-121 Rep-A_N (domain begin residue: 2, domain end residue: 121), P27694. The description is as above. In outline: as §1
Turning to YIQDWEMMDVWNTLVG, the “phage ELISA signal ratio” value was found to be 18.

Regarding YYVLDSEMETIWQSIL, the “phage ELISA signal ratio” value is 15.3.

YVTDLEMIETWNKFIN: the “phage ELISA signal ratio” value came to 16.4.

As for VSWWDDGLVYDWMSEF, the “phage ELISA signal ratio” value was 16.5.

For the molecule YIHDWEMFEHWENLWG, the “phage ELISA signal ratio” value was found to be 9.27.

For the molecule VWEDWTYMEDWEMMVF, the “phage ELISA signal ratio” value was 14.3.

Consider WELSDYTLIQAYDQIM, for which the “phage ELISA signal ratio” value turned out to be 13.8.

As to EEMPWYFIEDWEMEMY, the “phage ELISA signal ratio” value amounted to 10.6.

Take MWGGEDDLVQAWLEQF: the “phage ELISA signal ratio” value is 9.46.

Regarding TDMEYWEPFTDEELSM, the “phage ELISA signal ratio” value came out at 10.

On to EVEDMQWLEENWLVFW, for which the “phage ELISA signal ratio” value is 12.

The target in another assay is T3, S100A11 5-105 S_100+EF-hand_1 (domain …. The assay is described as above. In outline: as §1
With YWTWDDFQEMFLRLER, the “phage ELISA signal ratio” value came out at 4.97.

Regarding MEQWWHGEDIMWHWWE, the “phage ELISA signal ratio” value turned out to be 3.64.

In the next assay the target is RANBP2 2924-3050 Ran_BP1 (domain begin residue: 2924, domain end residue: 3050). The description is as above. In short, it runs like this: as §1
Regarding FDPLWMALPEDKVHEM, the “phage ELISA signal ratio” value was 3.06.

Take EFDAMQAHWNVLHPEG: the “phage ELISA signal ratio” value worked out at 8.19.

QYMLMSLPEDDWATPH: the “phage ELISA signal ratio” value was 4.31.

On to QDWWETALPQEPWHVV, for which the “phage ELISA signal ratio” value was found to be 22.7.

As to EWDWPSDHSWWEYIQH, the “phage ELISA signal ratio” value came to 8.48.

Turning to FDVPLPLEHDWWTSWV, the “phage ELISA signal ratio” value was determined as 3.39.

As for LSTDFLQMEHFWNQQF, the “phage ELISA signal ratio” value was found to be 3.07.

The next assay addresses RANBP2 1184-1310 Ran_BP1 (domain begin residue: 1184, domain end residue: 1310). Described as above. In short, it runs like this: as §1
Turning to QKVHPWDDWDSPFMWF, the “phage ELISA signal ratio” value came to 12.9.

In the case of DEELWAAPFTWGPVLE, the “phage ELISA signal ratio” value amounted to 4.84.

Take WADEWEAPFVWKMQEV: the “phage ELISA signal ratio” value came out at 3.11.

For the molecule WQSWDDWDRPMHPMEN, the “phage ELISA signal ratio” value stood at 6.6.

NDEWDHPFTFNPGVPP: the “phage ELISA signal ratio” value was 5.9.

For SKMDEWPPEPWELMKL, the “phage ELISA signal ratio” value was determined as 4.23.

In a further assay the target is RPA2 202-270 RPA_C (domain begin residue: 202, domain end residue: 270), P15927. The assay is described as above. In short, it runs like this:
as §1
Turning to WQWNGVWPDIIWVQVE, the “phage ELISA signal ratio” value was 7.24.

A further assay concerns the target SETD1A 2-220 RRM_1 (domain begin residue: 2, domain end residue: 220), O15047. The description is as above. In outline:
as §1
For HMAWDVIWDNIYLADS, the “phage ELISA signal ratio” value amounted to 4.42.

Take YNFPMDWDQIPITWPQ: the “phage ELISA signal ratio” value came out at 6.17.

The next assay has as its target T4, RBM17 298-401 RRM_1 (domain begin …. Described as above. In outline:
as §1
As for YRWDRQPSQEAVSSKY, the “phage ELISA signal ratio” value came out at 4.04.

For the molecule AQMAPRWDQMQPVMVE, the “phage ELISA signal ratio” value came out at 5.16.

A further assay has as its target T5, RARG 183-417 Hormone_recep (domain …. The assay is described as above. In outline: as §1
Take PYGPFKSFEYMDIQRT: the “phage ELISA signal ratio” value amounted to 26.7.

Another assay has as its target RBBP5 2-538 WD40 (domain begin residue: 2, domain end residue: 538), Q15291. The description is as above. In short, it runs like this:
as §1
As for QIEYWNSMEQTWVQSQ, the “phage ELISA signal ratio” value was found to be 9.82.

IFYWDFESQTWTMSAP: the “phage ELISA signal ratio” value amounted to 3.49.

A further assay deals with T6, RORB 212-470 Hormone_recep (domain …. The description is as above. In short, it runs like this:
as §1
Consider WEHHGWWTFWEEAPEQ, for which the “phage ELISA signal ratio” value stood at 4.7.
